In PubChem BioAssay AID1159580 (chemical genetic matrix, 2015):
Where “and” joins values, the source holds several entries; their conditions need not be identical. Equal values may be shown once. Among all 5,500 compounds or so, about 2,000 (36%) were called active. Roughly 18% stayed inconclusive and do not appear here. No stated cut-off is given here; in the data, active means normalized growth mostly below about 0.91 (no sharp cut-off); inconclusive means no clear call, values can overlap the other calls; inactive means mostly above about 0.92. The list shows a part of the results. The source holds several records for some structures; these can differ, active in one and inactive in another.

Assay: chemical genetic growth profiling, strain panel (AID 1159580);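 further: tested at 20 µM; growth read once vehicle control cultures reached saturation at 30 °C; 1 = growth at the plate median or of vehicle wells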
Settings: S. cerevisiae deletion strains, growth OD

For `O=c1c2ccccc2[se]n1-c1ccccc1`, the normalized growth (locus YAL013W, strain DEP1, stronger effect = lower value) was 0.0627 (active) and 0.948 (inactive), the normalized growth (locus YAL021C, strain ccr4, stronger effect = lower value) was 0.0697 (active) and the normalized growth (locus YAL026C, strain drs2, stronger effect = lower value) was 0.0626 (active). For the same compound, the normalized growth (locus YAL030W, strain snc1, stronger effect = lower value) was 0.057 (active), the normalized growth (locus YAL040C, strain CLN3, stronger effect = lower value) was 0.981 (inactive) and the normalized growth (locus YBL061C, strain skt5, stronger effect = lower value) was 0.0616 (active). The normalized growth (locus YBR009C, strain hhf1, stronger effect = lower value) was 0.067 (active), the normalized growth (locus YBR021W, strain FUR4, stronger effect = lower value) was 0.0951 (active) and the normalized growth (locus YBR023C, strain chs3, stronger effect = lower value) was 0.0842 (active). The normalized growth (locus YBR171W, strain sec66, stronger effect = lower value) was 0.927 (inactive), the normalized growth (locus YBR229C, strain ROT2, stronger effect = lower value) was 1.02 (inactive) and the normalized growth (locus YBR231C, strain swc5, stronger effect = lower value) was 0.129 (active). For the same compound, the normalized growth (locus YBR279W, strain paf1, stronger effect = lower value) was 0.0647 (active), the normalized growth (locus YCL011C, strain gbp2, stronger effect = lower value) was 0.057 (active) and the normalized growth (locus YCL016C, strain dcc1, stronger effect = lower value) was 0.102 (active). The normalized growth (locus YCL029C, strain bik1, stronger effect = lower value) was 0.873 (active), the normalized growth (locus YCL061C, strain MRC1 (second series), stronger effect = lower value) was 0.952 (inactive) and the normalized growth (locus YCL061C, strain MRC1, stronger effect = lower value) was 0.0738 (active). For the same compound, the normalized growth (locus YCL069W, strain vba3, stronger effect = lower value) was 0.0606 (active), the normalized growth (locus YCR088W, strain abp1, stronger effect = lower value) was 0.0595 (active) and the normalized growth (locus YDL005C, strain med2, stronger effect = lower value) was 0.071 (active). For the same compound, the normalized growth (locus YDL035C, strain GPR1, stronger effect = lower value) was 0.0537 (active), the normalized growth (locus YDL040C, strain nat1, stronger effect = lower value) was 0.909 (active) and the normalized growth (locus YDL074C, strain BRE1, stronger effect = lower value) was 0.0969 (active). For the same compound, the normalized growth (locus YDL101C, strain DUN1, stronger effect = lower value) was 0.869 (active), the normalized growth (locus YDL134C, strain PPH21, stronger effect = lower value) was 0.0461 (active) and the normalized growth (locus YDL185W, strain tfp1, stronger effect = lower value) was 0.999 (inactive). For the same compound, the normalized growth (locus YDL192W, strain arf1, stronger effect = lower value) was 0.0608 (active), the normalized growth (locus YDR001C, strain nth1, stronger effect = lower value) was 0.0663 (active) and the normalized growth (locus YDR069C, strain doa4, stronger effect = lower value) was 0.0621 (active). For the same compound, the normalized growth (locus YDR101C, strain arx1, stronger effect = lower value) was 0.437 (active), the normalized growth (locus YDR137W, strain rgp1, stronger effect = lower value) was 0.754 (active) and the normalized growth (locus YDR150W, strain NUM1, stronger effect = lower value) was 0.0598 (active) and 0.956 (inactive). The normalized growth (locus YDR159W, strain sac3, stronger effect = lower value) was 0.854 (active), the normalized growth (locus YDR162C, strain NBP2, stronger effect = lower value) was 0.054 (active) and the normalized growth (locus YDR195W, strain ref2) was 1.46 [resistant] (active). For the same compound, the normalized growth (locus YDR297W, strain sur2, stronger effect = lower value) was 0.06 (active), the normalized growth (locus YDR318W, strain mcm21, stronger effect = lower value) was 0.0683 (active) and the normalized growth (locus YDR334W, strain swr1, stronger effect = lower value) was 0.0625 (active). The normalized growth (locus YDR335W, strain msn5, stronger effect = lower value) was 0.574 (active), the normalized growth (locus YDR363W, strain ESC2, stronger effect = lower value) was 0.988 (inactive) and the normalized growth (locus YDR388W, stronger effect = lower value) was 0.0602 (active). For the same compound, the normalized growth (locus YDR392W, strain spt3, stronger effect = lower value) was 0.0762 (active), the normalized growth (locus YDR502C, strain sam2, stronger effect = lower value) was 0.0635 (active) and the normalized growth (locus YEL003W, strain gim4, stronger effect = lower value) was 0.106 (active). For the same compound, the normalized growth (locus YEL037C, strain rad23, stronger effect = lower value) was 0.0632 (active), the normalized growth (locus YEL061C, strain CIN8 (second series), stronger effect = lower value) was 0.0621 (active) and the normalized growth (locus YEL061C, strain CIN8, stronger effect = lower value) was 0.0485 (active). For the same compound, the normalized growth (locus YER002W, strain NOP16, stronger effect = lower value) was 0.999 (inactive), the normalized growth (locus YER015W, strain faa2, stronger effect = lower value) was 0.0679 (active) and the normalized growth (locus YER016W, strain bim1, stronger effect = lower value) was 0.147 (active). For the same compound, the normalized growth (locus YER110C, stronger effect = lower value) was 0.0784 (active), the normalized growth (locus YER111C, strain swi4, stronger effect = lower value) was 0.937 (inactive) and the normalized growth (locus YER155C, strain BEM2 (second series), stronger effect = lower value) was 0.0943 (active). The normalized growth (locus YER155C, strain BEM2, stronger effect = lower value) was 0.0677 (active), the normalized growth (locus YER167W, strain BCK2, stronger effect = lower value) was 0.0545 (active) and the normalized growth (locus YFR010W, strain ubp6, stronger effect = lower value) was 0.07 (active). The normalized growth (locus YGL078C, strain dbp3, stronger effect = lower value) was 0.0555 (active), the normalized growth (locus YGL086W, strain mad1, stronger effect = lower value) was 0.062 (active) and the normalized growth (locus YGL167C, strain pmr1, stronger effect = lower value) was 0.0891 (active). The normalized growth (locus YGL173C, strain kem1, stronger effect = lower value) was 0.0711 (active), the normalized growth (locus YGL227W, strain vid30, stronger effect = lower value) was 0.0629 (active) and the normalized growth (locus YGL240W, strain doc1, stronger effect = lower value) was 0.0921 (active). For the same compound, the normalized growth (locus YGL248W, strain PDE1, stronger effect = lower value) was 0.0477 (active), the normalized growth (locus YGL253W, strain hxk2, stronger effect = lower value) was 0.0553 (active) and the normalized growth (locus YGR078C, strain PAC10, stronger effect = lower value) was 0.0595 (active) and 0.975 (inactive). For the same compound, the normalized growth (locus YGR135W, strain pre9, stronger effect = lower value) was 0.0669 (active), the normalized growth (locus YGR229C, strain SMI1, stronger effect = lower value) was 0.0625 (active) and 0.862 (inactive) and the normalized growth (locus YGR252W, strain gcn5, stronger effect = lower value) was 0.162 (active). The normalized growth (locus YHR013C, strain ard1, stronger effect = lower value) was 0.11 (active), the normalized growth (locus YHR027C, strain rpn1, stronger effect = lower value) was 0.0642 (active) and the normalized growth (locus YHR030C, strain SLT2, stronger effect = lower value) was 0.0507 (active) and 0.0959 (active). The normalized growth (locus YHR079C, strain IRE1 (second series), stronger effect = lower value) was 0.65 (active), the normalized growth (locus YHR079C, strain IRE1, stronger effect = lower value) was 0.12 (active) and the normalized growth (locus YHR094C, strain hxt1, stronger effect = lower value) was 0.0617 (active). The normalized growth (locus YHR129C, strain ARP1, stronger effect = lower value) was 0.0594 (active), the normalized growth (locus YHR142W, strain chs7, stronger effect = lower value) was 0.0813 (active) and the normalized growth (locus YHR200W, strain rpn10, stronger effect = lower value) was 0.0601 (active). The normalized growth (locus YIL066C, strain RNR3, stronger effect = lower value) was 0.0543 (active), the normalized growth (locus YIL073C, strain SPO22, stronger effect = lower value) was 0.114 (active) and the normalized growth (locus YIL125W, strain kgd1, stronger effect = lower value) was 0.0566 (active). For the same compound, the normalized growth (locus YIR030C, strain dcg1, stronger effect = lower value) was 0.0629 (active), the normalized growth (locus YJL092W, strain hpr5, stronger effect = lower value) was 0.0617 (active) and the normalized growth (locus YJL095W, strain BCK1 (second series), stronger effect = lower value) was 0.0731 (active). The normalized growth (locus YJL095W, strain BCK1, stronger effect = lower value) was 0.12 (active) and 0.111 (active), the normalized growth (locus YJL115W, strain asf1, stronger effect = lower value) was 0.0858 (active) and the normalized growth (locus YJL129C, strain trk1, stronger effect = lower value) was 0.769 (active). For the same compound, the normalized growth (locus YJL134W, strain LCB3, stronger effect = lower value) was 0.0503 (active), the normalized growth (locus YJL154C, strain vps35, stronger effect = lower value) was 0.0602 (active) and the normalized growth (locus YJL164C, strain tpk1, stronger effect = lower value) was 0.0617 (active). For the same compound, the normalized growth (locus YJL166W, strain qcr8, stronger effect = lower value) was 0.0635 (active), the normalized growth (locus YJL168C, strain set2, stronger effect = lower value) was 0.0616 (active) and the normalized growth (locus YJL187C, strain SWE1 (second series), stronger effect = lower value) was 0.907 (inactive). For the same compound, the normalized growth (locus YJR043C, strain POL32, stronger effect = lower value) was 0.0678 (active) and the normalized growth (locus YJR066W, strain TOR1, stronger effect = lower value) was 0.883 (inactive).
